Measured values as given in ChEMBL document CHEMBL3988442, “University of Dundee, Small-Polar-MMV Screening Library” (2021).
Among all 48,000 compounds or so, about 13,000 (27%) showed an effect of 50% or more. The list shows a part of the results.

What follows are compounds tested on Wolbachia pipientis (assay: Anti-Wolbachia Cell-Based Screen). Details: 5 µM.
Type: functional
Parameters: scale not given: in the data most compounds retested in dose-response had high values

| Compound | Percent Effect |
| --- | --- |
| CNS(=O)(=O)c1ccc(C(=O)N2CCCC2c2ccccc2)o1 (stereo not given) | -8.711% |
| O=C(c1cccc2ncccc12)N1CCCN(c2cccnn2)CC1 | -3.765% |
| CCOC(=O)N1CCC(C(=O)c2cc(F)ccc2F)CC1 | -8.485% |
| O=C(c1cncc(N2CC[C@@]3(O)CCNC[C@H]3C2)n1)N1CCCC1 | -7.566% |
| CCN1CCN(c2ccc(C(=O)NC(C)CCOC)cc2)CC1 (stereo not given) | -9.084% |
| Fc1ccc(NCc2ccncc2)c(OC(F)F)c1 | -6.491% |
| NC(=O)N1CCc2ncc(CNC(=O)CC3CC3)n2CC1 | 111.4% |
| NC(=O)Cn1ccc(NC(=O)C2(c3ccc(F)cc3)CC2)n1 | -13.95% |
| COc1ccc(-c2cccc3c2OC(CN)C3)cc1F (stereo not given) | -8.297% |
| COc1cccc(CN2CCC(CO)(Cc3ccc(Cl)cc3)CC2)c1O | -4.953% |
| CN(C)CCO[C@@H]1CC[C@H]2[C@H]1OCCN2C(=O)c1ccccc1F | 79.95% |
| CCn1c(C2CCCN(Cc3ccc4ccccc4n3)C2)nn(C)c1=O (stereo not given) | 31.19% |
| CC(C)NC(=O)C1CCN(Cn2ccc(-c3ccc(F)cc3)n2)CC1 | 3.574% |
| Cc1nc(O)cc(CN2C[C@H](NS(=O)(=O)N(C)C)[C@@H](C3CC3)C2)n1 | -8.548% |
| O=C(CS(=O)(=O)Cc1ccc(F)cc1)NC1CCCCNC1=O (stereo not given) | 104.6% |
| Cc1noc(C)c1CN(C)C(=O)c1cnc(C2CC2)nc1O | -11.89% |
| CCCS(=O)(=O)N1CCN(C(=O)CO)CC1 | 9.785% |
| CC(C)(C)c1n[nH]cc1CNC1CCC(C(F)(F)F)CC1.Cl (stereo not given) | 89.77% |
| CN(C)CC(=O)N1C[C@@H]2CC[C@H](Oc3ccccc3Cl)[C@@H]2C1 | -7.066% |
| COc1ccnc(N2Cc3cnc(C(C)(C)C)nc3C2)n1 | -13.37% |
| CC(O)CN1CCN(Cc2coc(-c3ccccc3Cl)n2)CC1 (stereo not given) | 6.495% |
| COCC1CC2(CCN(Cc3nccs3)CC2)CN1Cc1ccccn1.O=C(O)C(F)(F)F.O=C(O)C(F)(F)F.O=C(O)C(F)(F)F (stereo not given) | 106.7% |
| CC(C)CN(CCc1ccccc1)Cc1nc2c(cnn2C)c(=O)[nH]1 | 122.3% |
| O=c1cc(N2CCCC2)cnn1Cc1noc(C2CCCO2)n1 (stereo not given) | -13.05% |
| CC(C)c1nnc(CN2C(=O)OC[C@@H]2C(C)C)o1 | -6.188% |

| Compound | Percent Effect |
| --- | --- |
| CSCC(=O)N(Cc1ccccn1)Cc1ccccc1C | -1.935% |
| CCc1nnsc1C(=O)NCCCC(CC)(CC)C1OCCO1 | -13.99% |
| Cc1ccc(C(=O)NS(C)(=O)=O)cc1-n1cccc1 | 119% |
| CC(=O)N1CCC(C(=O)NCCN2CCCCC2)CC1 | 12.8% |
| Cc1nc(NC(=O)C(C)S(C)(=O)=O)sc1Cc1ccccc1F (stereo not given) | -3.086% |
| OC1(CNc2ccc(-c3nc(C4CC4)no3)cn2)CCCCC1 | 10.35% |
| Cn1cc(CNCC2Cn3nnc(-c4ccccc4)c3CO2)cn1 (stereo not given) | -12.32% |
| O=C(C1CCC2(CCN(c3ncccn3)CC2)CO1)N1CCCC1 (stereo not given) | 10.33% |
| O=C1CCCN1Cc1nc(-c2ccsc2)no1 | -0.6709% |
| c1cncc(CN(Cc2ccsc2)Cc2ccc(C3CCCCO3)o2)c1 (stereo not given) | -4.94% |
| COc1cccc2cc(CNCc3ccc(N4CCCC4)nc3)oc12 | 106.9% |
| O=C(NC1CC1)[C@@H]1C[C@@H]2CCN(Cc3ccccc3)C[C@@H]2O1.O=C(O)C(F)(F)F | -0.7056% |
| Cc1oc(C(=O)O)cc1S(=O)(=O)Nc1cccc(-n2nccc2C)c1 | -0.5451% |
| CCC(C#N)NC(=O)CCNC(=O)C(C)(C)C (stereo not given) | -9.888% |
| CN(Cc1c(Cl)ccc2cccnc12)CC(C)(CO)CO | 4.13% |
| Cc1noc(C)c1CN1CCc2ncnc(-c3ccoc3)c2CC1.O=C(O)C(F)(F)F | 108.1% |
| CC(C)c1nnc2n1CCN(C(=O)c1ccc(OCC(N)=O)cc1)C2 | -11.93% |
| CC(CNS(=O)(=O)CCCC#N)c1ccsc1 (stereo not given) | -6.761% |
| Cl.O=C(NCC(F)F)c1cnc(C2CCCN2)cn1 (stereo not given) | 98.86% |
| CC(C)CNc1c(NCc2ccco2)c(=O)c1=O | 131.9% |
| CN(CCC#N)C(=O)CN1CCCN(Cc2noc(C3CC3)n2)CC1 | -26.77% |
| CCNC(=O)[C@@H]1C[C@H](N)CN1Cc1ccc(-c2ccccc2C#N)o1 | 18.83% |
| O=C(Nc1cc(C(F)(F)F)c[nH]c1=O)N1CCSCC1 | 108.7% |
| COc1cccc([C@H]2CN(C(=O)c3scc4c3CCCC4)C[C@@H]2N)c1 | -10.32% |
| Cn1ccc(C(=O)N2CCN(c3cc(C#N)ccn3)CC2)cc1=O | 6.84% |

| Compound | Percent Effect |
| --- | --- |
| COCC(=O)N1CCO[C@H]2[C@H](OCc3cccnc3)CC[C@@H]21.O=C(O)C(F)(F)F | -4.337% |
| CN(C)c1nc2c(c(N3CCCC3)n1)CCN(C(=O)c1ccc[nH]1)CC2 | 91.66% |
| c1nc(N2CCCC(Cn3cncn3)C2)c2ccsc2n1 (stereo not given) | 13.9% |
| Cc1nc(NC(=O)c2c(-n3cnnn3)sc(C)c2C)sc1C | 111.3% |
| Cc1nccc(N2CCN(C3CCOCC3)CC(C(=O)N(C)C)C2)n1 (stereo not given) | 164.8% |
| CCn1cc(NC(=O)CN2CCC(Oc3ccc(F)cc3)CC2)c(C)n1.Cl | 113.2% |
| CC(CNS(C)(=O)=O)Oc1cccc(Cl)c1 (stereo not given) | -10.77% |
| N[C@H]1CN(C(=O)Cc2ccc(Cl)c(Cl)c2)C[C@@H]1C1CC1 | 0.666% |
| CSc1ccc(C(=O)C2CCCN(C(=O)CCn3cncn3)C2)cc1 (stereo not given) | 108% |
| COc1ccccc1CC1CCCN1C(=O)c1cn[nH]c1C (stereo not given) | 6.47% |
| CCCn1nc2c(cc1=O)CN(Cc1ccccn1)CC2 | -24.61% |
| COCC(=O)Nc1ccc(-c2noc([C@@H]3CCCN3C(C)C)n2)cn1 | 57.87% |
| O=C(NC1CCCCC1)N1CCCC1c1nnc2n1CCNC2 (stereo not given) | 105.9% |
| COc1ccc(OC2CCN(C(=O)c3ccc(C(C)=O)s3)CC2)cc1 | -8.42% |
| Cc1cccc(C(=O)N2CCn3cnc(COCC4CC4)c3C2)c1 | -5.443% |
| COC(=O)CN(C(=O)c1ccc(Cl)o1)c1cccc(F)c1 | -9.604% |
| O=C(CC1CCCC1)N1CCCC(c2n[nH]c3nccnc23)C1 (stereo not given) | -9.091% |
| COc1ccc(C(C)N2CCC(C(=O)N(C)C)CC2)cc1Cl (stereo not given) | 13.21% |
| CN(C)CC1CN(c2ccc(C#N)cn2)CCO1 (stereo not given) | -4.596% |
| COc1ccc(CN2C[C@@H]3[C@H](CC(=O)N4CCCC4)[C@@H]3C2)cc1.O=C(O)C(F)(F)F | -9.887% |
| Cn1cnc(S(=O)(=O)N2C[C@@H]3CC[C@H](C2)N(Cc2cscn2)C3=O)c1 | -55.67% |
| CCN1CC[C@]2(CN(C(=O)C3CCOCC3)C[C@H]2c2ccccc2)C1=O | -4.584% |
| Cn1ccnc1CN1CCCN(C(=O)c2ccc(Cl)o2)CC1 | -2.733% |
| O=C(NCc1nnc2n1CCC2)NCC1(c2cccc(F)c2)CC1 | 112.3% |
| COc1cc(CNCCC(N)=O)c2c(c1)CC(C)O2 (stereo not given) | 0.4704% |

| Compound | Percent Effect |
| --- | --- |
| c1ccc(CN(Cc2cccc3cnccc23)CC2CCCO2)nc1 (stereo not given) | 15.94% |
| Cc1noc(C)c1CN1CCOCC12CCN(c1ncccn1)CC2.O=C(O)C(F)(F)F | 113.5% |
| Cc1nn(CC(=O)N2CCN(Cc3cn(C)nc3C)CC2)cc1Br | 147.4% |
| COc1ccc(N2CCCN(C(=O)Cc3csc(C)n3)CC2)cc1 | -1.36% |
| COc1cc2c(cc1CNCc1ccnc(-n3cccn3)c1)OC(C)C2.Cl (stereo not given) | -0.5391% |
| Cc1cc(C)n2cc(CN3CCCC3Cn3nc(C)nc3C)nc2n1 (stereo not given) | -6.959% |
| Cc1c[nH]c(CN2CCCCC2CCN(C)C)c(C)c1=O (stereo not given) | -7.535% |
| O=C1CCCCN1CSc1nnnn1-c1ccc(Cl)cc1 | -1.778% |
| CCc1nccc(CN2CCCC(CNC(=O)c3occc3C)C2)n1 (stereo not given) | 4.372% |
| COCc1ccc(CN[C@H]2C[C@@H](Cc3cc(CCO)on3)C2(C)C)o1 | -18.1% |
| COc1c(CNCc2ccc(N(C)C)nc2)c(C(C)C)nn1C | -3.12% |
| CC(C)C(C)(C#N)NC(=O)Cn1cc(-c2ccccc2)cn1 (stereo not given) | -4.052% |
| CC(C)n1ccnc1CNC(=O)c1cccc(CCC(C)(C)O)c1 | 1.765% |
| O=C(NCC1CC1)C1CN(C(=O)c2cnccn2)CC12CCOCC2 (stereo not given) | -1.801% |
| CCC1(CO)CCCN(C(=O)c2cc(COc3ccccc3F)[nH]n2)C1 (stereo not given) | 110.4% |
| Cc1cccc(OC(C)C(=O)NCC2(N(C)C)CCCC2)c1 (stereo not given) | 4.772% |
| CC(C)NC(=O)CC1COC2(CCN(Cc3cccnc3)CC2)C1.O=C(O)C(F)(F)F.O=C(O)C(F)(F)F (stereo not given) | 94.4% |
| Cc1nc(O)c2nnn(C[C@H]3CCCN3C(=O)c3cccc(F)c3)c2n1 | -3.685% |
| COc1ccc(C(C)n2ccnc2-c2cc3n(n2)CCCNC3)cc1F (stereo not given) | 6.118% |
| CCO[C@@H]1CO[C@@]2(CCCN(S(=O)(=O)c3cccnc3)C2)C1.O=C(O)C(F)(F)F | -5.792% |
| CN1CC[C@H]2[C@H](C[C@@H](Cn3cncn3)N2c2nccs2)C1 | -5.255% |
| Cc1ccc(CN2CCC3(CC2)CN(C(=O)c2cnccn2)CCO3)o1.O=C(O)C(F)(F)F | 98.59% |
| CC(O)Cc1cn(CC2CCN(C3CCSCC3)CC2)nn1 (stereo not given) | -14.87% |
| CSc1nnc(C2CCN(C(=O)N3CCCC3)CC2)n1C(C)C | 114% |
| Cc1c(NC(=O)NC2CCCC2)cccc1C(=O)N1CCSCC1 | 1.099% |
